About 4,300 (8.3%) of roughly 52,000 compounds were called active. This is one part of a sample in which actives are shown more often than they occur. Values without a mark were called inactive. Cut-off read from the data, not from the text of the source: active = survival mostly below about 52% (no sharp cut-off); inactive = mostly above about 56%.
The compounds below were run on DeltatarO mutant (assay: S. aureus survival, RN4220 and DeltatarO strains – OD600, teichoic acid synthesis inhibitors, primary screen (AID 463173)). Conditions: S. aureus RN4220 wild type/DeltatarO growth, OD600, 18 h, hits give low values, screened at 18.75 µg/mL (by protocol).

Compared with N#Cc1ccccc1NC(=O)CSC1=NCCS1, O=C(CSc1nc(O)cc(=O)[nH]1)Nc1ccccc1 is lower in survival: 99% for the first, 82% for the second.

First: COc1ccc(Nc2ncnc3scc(-c4ccc(F)cc4)c23)cc1
Second: COc1ccc(-c2csc3ncnc(Nc4cccc(OC)c4)c23)cc1
The survival of the first is higher: 92% for the first, 69% for the second.

Compared with O=C1CC(c2nc3ccccc3[nH]2)CN1c1cccc(Cl)c1 (stereo unspecified), O=C1C=CC(=O)C(c2ccc(Cl)cc2)=C1 is lower in survival: 81% for the first, 66% for the second.

Compared with COc1cc(C(=O)NCCSc2c(-c3ccccc3)[nH]c3ccccc23)cc(OC)c1OC, COc1cccc(NS(=O)(=O)c2ccc3[nH]cc(C(=O)NCCc4ccccc4)c(=O)c3c2)c1 is higher in survival: 68% for the first, 83% for the second.

Going from COc1cccc(NS(=O)(=O)c2ccc3[nH]cc(C(=O)N(C)C4CCCCC4)c(=O)c3c2)c1 to CN(C(=O)c1c[nH]c2ccc(S(=O)(=O)Nc3cccc(C(F)(F)F)c3)cc2c1=O)C1CCCCC1, the survival falls from 98% to 72%.

Going from CCN(c1ccccc1)S(=O)(=O)c1ccc2[nH]cc(C(=O)NC3CCCCC3)c(=O)c2c1 to COc1cccc(NS(=O)(=O)c2ccc3[nH]cc(C(=O)N4CCCCCC4)c(=O)c3c2)c1, the survival rises from 82% to 124%.

Compared with CC(C)c1ccc(NS(=O)(=O)c2ccc3[nH]cc(C(=O)N4CCCC4)c(=O)c3c2)cc1, CC(C)c1ccc(NS(=O)(=O)c2ccc3[nH]cc(C(=O)NCC4CCCO4)c(=O)c3c2)cc1 (stereo unspecified) is higher in survival: 76% for the first, 81% for the second.

Going from Cc1cc(C)cc(NS(=O)(=O)c2ccc3[nH]cc(C(=O)N4CCCCC4)c(=O)c3c2)c1 to Cc1cc(C)cc(NS(=O)(=O)c2ccc3[nH]cc(C(=O)N4CCCCCC4)c(=O)c3c2)c1, the survival rises from 83% to 85%.

Going from CC(C)c1ccc(NS(=O)(=O)c2ccc3[nH]cc(C(=O)NCCc4ccccc4)c(=O)c3c2)cc1 to Cc1ccccc1NS(=O)(=O)c1ccc2[nH]cc(C(=O)NC(C)c3ccccc3)c(=O)c2c1 (stereo unspecified), the survival rises from 73% to 90%.

Compared with Fc1ccc(Nc2ncnc3c2nc2n3CCCCC2)c(F)c1, CC(=O)N1CCCc2cc(S(=O)(=O)N3CCCC(C(=O)Nc4cccc(F)c4)C3)ccc21 (stereo unspecified) is higher in survival: 55% for the first, 87% for the second.

First: CN(C)S(=O)(=O)N(CC(=O)NCCSc1ccc(Cl)cc1)c1ccccc1
Second: Cc1ccc(C)c(Cn2c(SCC(=O)NCc3ccccc3)nc3ccccc32)c1
The survival of the first is lower: 50% for the first, 73% for the second.

Going from NC(=O)CCn1c2ccccc2c2ccccc21 to CCCN(C(=O)c1cn(C)c(=O)c2ccccc12)c1ccccc1C, the survival rises from 78% to 79%.

Compared with CCCCNc1sc(S(=O)(=O)CCC)nc1S(=O)(=O)c1ccc(C)cc1, Cc1ccc(S(=O)(=O)c2c(Nc3ccc(C)c(C)c3)sc(C(=O)c3ccc4c(c3)OCO4)c2N)cc1 is higher in survival: 86% for the first, 125% for the second.

Compared with COc1ccccc1NC(=O)c1cc2c([nH]c1=O)CC(C)(C)CC2=O, COc1cc(NC(=O)c2cc(Cl)ccc2Cl)ccc1NC(=O)c1cc2ccccc2o1 is lower in survival: 90% for the first, 55% for the second.

First: CCN(CC)C(=O)c1sc2c(c1C)c(=O)n(CCc1ccccc1)c(=O)n2Cc1cccc(Cl)c1
Second: CCc1ccc(-n2c(=O)c3c4c(sc3n(Cc3ccc(F)cc3)c2=O)CCCC4)cc1
The survival of the first is higher: 102% for the first, 42% for the second.

First: CCOc1ccc(-c2nc(Cn3ccn4nc(-c5ccc(OCC)c(Cl)c5)cc4c3=O)c(C)o2)cc1
Second: CCOc1ccc(-c2noc(CSc3nnc(Cc4ccccc4)n3-c3cccc(C)c3)n2)cc1
The survival of the first is higher: 96% for the first, 66% for the second.

Compared with CCCCOc1ccc(-c2nnn(C(C)(C)C(=O)O)n2)cc1, CCOc1ccc(NC(=O)CCC(=O)N2CCSc3ccccc32)cc1 is lower in survival: 99% for the first, 75% for the second.

Going from CCOC(=O)c1c(S(=O)(=O)NCC(=O)N2CCN(c3ccccc3OC)CC2)c(C)n(C)c1C to CCOc1ccc(S(=O)(=O)Nc2ccc3c(c2)c(C(C)=O)c(C)n3S(=O)(=O)c2ccc(OCC)cc2)cc1, the survival falls from 77% to 67%.

Compared with CC(C)CCNC(=O)c1c[nH]c2ccc(S(=O)(=O)Nc3cccc(C(F)(F)F)c3)cc2c1=O, COc1ccc(-c2cc(C(F)(F)F)n3nc(C(=O)Nc4cccc(Cl)c4C)cc3n2)cc1 is lower in survival: 74% for the first, 70% for the second.

Compared with NC(=O)CSc1nnc(Cn2cnc3ccccc32)o1, CCN(C(=O)c1coc(=O)c2ccccc12)c1ccccc1C is higher in survival: 79% for the first, 113% for the second.

Going from COc1ccc(-c2cc(C(F)(F)F)n3nc(C(=O)Nc4cc(Cl)cc(Cl)c4)cc3n2)cc1 to COc1ccc(-c2cc(C(F)(F)F)n3nc(C(=O)Nc4cc(C)ccc4C)cc3n2)cc1, the survival falls from 86% to 70%.

First: COc1ccc(-c2cc(C(F)(F)F)n3nc(C(=O)Nc4cc(C(F)(F)F)ccc4Cl)cc3n2)cc1OC
Second: COc1ccc(Cl)cc1NC(=O)c1cc2nc(-c3ccc(C)cc3)cc(C(F)(F)F)n2n1
The survival of the first is higher: 152% for the first, 78% for the second.

For COC(=O)c1ccc(C(=O)OC)c(NC(=O)c2cc3nc(-c4ccc(C)cc4)cc(C(F)(F)F)n3n2)c1, the survival was 83%.

COc1ccc(-c2csc3ncnc(Nc4cccc(F)c4)c23)cc1 was tested, and the survival was 0% (active).
With CC(C)c1ccc(NS(=O)(=O)c2ccc3[nH]cc(C(=O)NC4CCCCC4)c(=O)c3c2)cc1 the survival was 14% (active).
For Cc1cc(C)cc(NS(=O)(=O)c2ccc3[nH]cc(C(=O)NC4CCCCC4)c(=O)c3c2)c1, the survival was 17% (active).
For COc1cccc(NS(=O)(=O)c2ccc3[nH]cc(C(=O)NC4CCCCC4)c(=O)c3c2)c1, the survival was 35% (active).
With CC(C)c1ccc(NS(=O)(=O)c2ccc3[nH]cc(C(=O)NC4CCCC4)c(=O)c3c2)cc1 the survival was 4% (active).
For O=C(NC1CCCC1)c1c[nH]c2ccc(S(=O)(=O)Nc3cccc(C(F)(F)F)c3)cc2c1=O, the survival was 16% (active).
In the case of COc1cccc(NS(=O)(=O)c2ccc3[nH]cc(C(=O)NC(C)c4ccccc4)c(=O)c3c2)c1 (stereo unspecified), the survival is reported as 37% (active).
For CCCN(C(=O)c1coc(=O)c2ccccc12)c1ccccc1C, the survival was 56% (active).
COc1cc(NC(=O)c2cc3nc(-c4ccc(C)cc4)cc(C(F)(F)F)n3n2)cc(OC)c1OC was tested, and the survival was 41% (active).
For COc1ccc(NC(=O)c2cc3nc(-c4ccc(Cl)c(Cl)c4)cc(C(F)(F)F)n3n2)c(OC)c1, the survival was 47% (active).
COC(=O)c1ccccc1NC(=O)c1cc2nc(-c3ccc(OC)cc3)cc(C(F)(F)F)n2n1 was tested, and the survival was 36% (active).
